{"source": "PubChem BioAssay (EPA / NIEHS)", "note": "Values joined by “and” are separate entries in the source; they are usually repeats but may differ in a detail not shown here. Identical values can stand only once. Inconclusive results are not listed. More than one record can exist for a structure, and the calls need not agree. Active and inactive are the calls of the source. How the source made its calls, unless noted: active means hit-call score of the fitted dose curve at least 0.9, where 1 is the maximum; inactive means score below 0.9.", "data": [{"test": "CCTE_Shafer_MEA_acute_firing_rate_mean: CCTE's Neural Acute Assay for Mean Firing Rate, Shafer Lab (AID 2284009)", "summary_of_the_method": "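Spontaneous spiking of primary rat cortical networks, DIV 13/15, 37 C. Compound 0.03-40 uM, n ≥3 wells; 40 min baseline vs 40 min treated. Endpoint fitted in loss-of-signal direction against DMSO.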", "values": [{"compound": "N[C@@H](CCC(=O)O)C(=O)O", "outcome": "inactive"}, {"compound": "CC(C)(CO)CO", "outcome": "inactive"}, {"compound": "CC/C(=C(\\c1ccccc1)c1ccc(OCCN(C)C)cc1)c1ccccc1", "AC50": "2.73 µM (active) and 4.63 µM (active)"}, {"compound": "CCn1cc(C(=O)O)c(=O)c2ccc(C)nc21", "AC50": "3 nM (active)"}, {"compound": "CC(=O)c1ccc(C)cc1", "AC50": "3 nM (active)"}, {"compound": "c1ccc(OCCOc2ccccc2)cc1", "outcome": "inactive"}, {"compound": "CCCCOCCOCCO", "outcome": "inactive"}, {"compound": "CCCCN(CCO)CCO", "outcome": "inactive"}, {"compound": "CCCO[Si](OCCC)(OCCC)OCCC", "outcome": "inactive"}, {"compound": "O=C(c1ccc(OCCN2CCCCC2)cc1)c1c(-c2ccc(O)cc2)sc2cc(O)ccc12", "AC50": "14100 nM (active)"}, {"compound": "CC(C)CCCC(C)(C)O", "outcome": "inactive"}]}, {"test": "CCTE_Harrill_HTTr_Viability_MCF7: CCTE's 6-hour Cell Viability Assessment for the High-Throughput Transcriptomics (HTTr) Platform, in MCF-7 cells cultured in DMEM + 10% fetal bovine serum, Harrill Lab (AID 2284010)", "summary_of_the_method": "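Eight-point concentration series, six-hour exposure. Propidium iodide exclusion imaged to assess membrane integrity as a cytotoxicity readout; bidirectional fitting was done with DMSO as negative control and activity baseline.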", "values": [{"compound": "CC(C)Cc1ccc(C(C)C(=O)O)cc1", "note": "(stereo not drawn)", "outcome": "inactive"}, {"compound": "NC(=O)c1cnccn1", "outcome": "inactive"}, {"compound": "C=C1CC/C=C(\\C)CC[C@@H]2[C@@H]1CC2(C)C", "outcome": "inactive"}, {"compound": "CCCCOCCOCCOCCO", "outcome": "inactive"}, {"compound": "C[C@]12CC[C@@H]3c4ccc(O)cc4CC[C@H]3[C@@H]1CC[C@@H]2O", "outcome": "inactive"}, {"compound": "CC/C(=C(\\c1ccccc1)c1ccc(OCCN(C)C)cc1)c1ccccc1", "AC50": "67.3 µM (active)", "outcome": "inactive"}, {"compound": "C=C(C)C(N)=O", "outcome": "inactive"}, {"compound": "O=C(OCc1ccccc1)c1ccccc1O", "outcome": "inactive"}, {"compound": "Cc1ccncc1", "outcome": "inactive"}, {"compound": "CCn1cc(C(=O)O)c(=O)c2ccc(C)nc21", "outcome": "inactive"}, {"compound": "CNC(=C[N+](=O)[O-])NCCSCc1ccc(CN(C)C)o1", "outcome": "inactive"}, {"compound": "c1coc(CNc2ncnc3nc[nH]c23)c1", "outcome": "inactive"}, {"compound": "c1ccc(OCCOc2ccccc2)cc1", "outcome": "inactive"}, {"compound": "CCOC(=O)COC(=O)c1ccccc1C(=O)OCC", "outcome": "inactive"}, {"compound": "COC(=O)c1ccc(C(=O)OC)cc1", "outcome": "inactive"}, {"compound": "CCCCOCCOCCO", "outcome": "inactive"}, {"compound": "CC1=CCC(=C(C)C)CC1", "outcome": "inactive"}, {"compound": "CCOC(=O)C=Cc1ccccc1", "outcome": "inactive"}, {"compound": "CCCCCCCCCO", "outcome": "inactive"}, {"compound": "O=C(c1ccc(OCCN2CCCCC2)cc1)c1c(-c2ccc(O)cc2)sc2cc(O)ccc12", "outcome": "inactive"}, {"compound": "O=C1OCc2ccccc21", "outcome": "inactive"}, {"compound": "c1ccc2c(c1)-c1ccc3ccc4cccc5cc-2c1c3c45", "outcome": "inactive"}]}, {"test": "CCTE_Harrill_HTTr_Apoptosis_MCF7: CCTE's 6-hour Apoptosis Assessment for the High-Throughput Transcriptomics (HTTr) Platform, in MCF-7 cells cultured in DMEM + 10% fetal bovine serum, Harrill Lab (AID 2284011)", "summary_of_the_method": "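MCF-7 cells in DMEM + 10% FBS exposed 6 h to chemicals over an eight-point dilution series. Caspase-3/7 activation imaged by high-content CellEvent Green staining; fitted bidirectionally versus DMSO.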", "values": [{"compound": "CC(C)Cc1ccc(C(C)C(=O)O)cc1", "note": "(stereo not drawn)", "outcome": "inactive"}, {"compound": "NC(=O)c1cnccn1", "outcome": "inactive"}, {"compound": "C=C1CC/C=C(\\C)CC[C@@H]2[C@@H]1CC2(C)C", "outcome": "inactive"}, {"compound": "CCCCOCCOCCOCCO", "outcome": "inactive"}, {"compound": "C[C@]12CC[C@@H]3c4ccc(O)cc4CC[C@H]3[C@@H]1CC[C@@H]2O", "outcome": "inactive"}, {"compound": "CC/C(=C(\\c1ccccc1)c1ccc(OCCN(C)C)cc1)c1ccccc1", "outcome": "inactive"}, {"compound": "C=C(C)C(N)=O", "outcome": "inactive"}, {"compound": "O=C(OCc1ccccc1)c1ccccc1O", "outcome": "inactive"}, {"compound": "Cc1ccncc1", "outcome": "inactive"}, {"compound": "CCn1cc(C(=O)O)c(=O)c2ccc(C)nc21", "outcome": "inactive"}, {"compound": "c1coc(CNc2ncnc3nc[nH]c23)c1", "outcome": "inactive"}, {"compound": "c1ccc(OCCOc2ccccc2)cc1", "outcome": "inactive"}, {"compound": "CCOC(=O)COC(=O)c1ccccc1C(=O)OCC", "outcome": "inactive"}, {"compound": "COC(=O)c1ccc(C(=O)OC)cc1", "outcome": "inactive"}, {"compound": "CCCCOCCOCCO", "outcome": "inactive"}, {"compound": "CC1=CCC(=C(C)C)CC1", "outcome": "inactive"}, {"compound": "CCOC(=O)C=Cc1ccccc1", "outcome": "inactive"}, {"compound": "CCCCCCCCCO", "outcome": "inactive"}, {"compound": "O=C(c1ccc(OCCN2CCCCC2)cc1)c1c(-c2ccc(O)cc2)sc2cc(O)ccc12", "outcome": "inactive"}, {"compound": "O=C1OCc2ccccc21", "outcome": "inactive"}, {"compound": "c1ccc2c(c1)-c1ccc3ccc4cccc5cc-2c1c3c45", "outcome": "inactive"}]}, {"test": "CCTE_Harrill_HTTr_CellCount_MCF7: CCTE's Cell Proliferation Assessment for the High-Throughput Transcriptomics (HTTr) Platform, Harrill Lab (AID 2284012; active means hit-call score of the fitted dose curve at least 0.9, where 1 is the maximum;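 further: intended direction is loss of nuclei count meaning fewer cells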)", "summary_of_the_method": "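For this full-screen endpoint, MCF-7 cultures received eight compound dilutions for six hours. Well nuclei counts from Hoechst imaging were analyzed relative to DMSO.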", "values": [{"compound": "CC/C(=C(\\c1ccccc1)c1ccc(OCCN(C)C)cc1)c1ccccc1", "AC50": "72.5 µM (active)", "outcome": "inactive"}, {"compound": "CCn1cc(C(=O)O)c(=O)c2ccc(C)nc21", "outcome": "inactive"}, {"compound": "c1ccc(OCCOc2ccccc2)cc1", "outcome": "inactive"}, {"compound": "CCCCOCCOCCO", "outcome": "inactive"}, {"compound": "O=C(c1ccc(OCCN2CCCCC2)cc1)c1c(-c2ccc(O)cc2)sc2cc(O)ccc12", "outcome": "inactive"}]}, {"test": "CCTE_Shafer_MEA_acute_burst_number: CCTE's Neural Acute Assay for Single-Electrode Bursts, Shafer Lab (AID 2284013)", "summary_of_the_method": "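Burst totals were derived with adaptive spike detection (8x rms threshold) on filtered signals from rat cortical cultures; change relative to pre-treatment baseline after 40-min compound exposure (0.03-40 uM) was fitted in the negative direction against DMSO.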", "values": [{"compound": "N[C@@H](CCC(=O)O)C(=O)O", "outcome": "inactive"}, {"compound": "CC(C)(CO)CO", "outcome": "inactive"}, {"compound": "CC/C(=C(\\c1ccccc1)c1ccc(OCCN(C)C)cc1)c1ccccc1", "AC50": "2.79 µM (active) and 4.2 µM (active)"}, {"compound": "CCn1cc(C(=O)O)c(=O)c2ccc(C)nc21", "AC50": "3 nM (active)"}, {"compound": "CC(=O)c1ccc(C)cc1", "AC50": "3 nM (active)"}, {"compound": "c1ccc(OCCOc2ccccc2)cc1", "outcome": "inactive"}, {"compound": "CCCCOCCOCCO", "outcome": "inactive"}, {"compound": "CCCCN(CCO)CCO", "outcome": "inactive"}, {"compound": "CCCO[Si](OCCC)(OCCC)OCCC", "outcome": "inactive"}, {"compound": "O=C(c1ccc(OCCN2CCCCC2)cc1)c1c(-c2ccc(O)cc2)sc2cc(O)ccc12", "AC50": "11200 nM (active)"}, {"compound": "CC(C)CCCC(C)(C)O", "outcome": "inactive"}]}, {"test": "CCTE_Shafer_MEA_acute_burst_duration_mean: CCTE's Neural Acute Assay for Mean Burst Duration, Shafer Lab (AID 2284014)", "summary_of_the_method": "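Acute exposure of mature rat cortical networks (DIV 13 or 15) grown on microelectrode arrays to 0.03-40 uM compound. Mean burst duration compared with the 40-min pre-dose baseline over a 40-min post-dose recording at 37 C.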", "values": [{"compound": "N[C@@H](CCC(=O)O)C(=O)O", "outcome": "inactive"}, {"compound": "CC(C)(CO)CO", "outcome": "inactive"}, {"compound": "CC/C(=C(\\c1ccccc1)c1ccc(OCCN(C)C)cc1)c1ccccc1", "outcome": "inactive"}, {"compound": "CCn1cc(C(=O)O)c(=O)c2ccc(C)nc21", "outcome": "inactive"}, {"compound": "CC(=O)c1ccc(C)cc1", "outcome": "inactive"}, {"compound": "c1ccc(OCCOc2ccccc2)cc1", "outcome": "inactive"}, {"compound": "CCCCOCCOCCO", "outcome": "inactive"}, {"compound": "CCCCN(CCO)CCO", "outcome": "inactive"}, {"compound": "CCCO[Si](OCCC)(OCCC)OCCC", "outcome": "inactive"}, {"compound": "O=C(c1ccc(OCCN2CCCCC2)cc1)c1c(-c2ccc(O)cc2)sc2cc(O)ccc12", "outcome": "inactive"}, {"compound": "CC(C)CCCC(C)(C)O", "outcome": "inactive"}]}]}
